Assay outcomes as filed in PubChem.
Shown are actives, neighbours in structure and some others; about 2% of the full set was active somewhere.
PREPL inhibitor = inhibits the human prolyl oligopeptidase-like enzyme | Q4J6C6 | recombinant PREPL, fluorescence polarization activity-based probe | inhibition, % at 5.96 µM | 320,000 tested, 0.68% active | AID 2751; in the data active = inhibition above about 43%
LYPLA2 counter = LYPLA2 (human) inhibition in PME1 counter-screen. O95372. recombinant LYPLA2, FP-Rh probe fluorescence polarization. inhibition, % at 5.9 µM. 320,000 tested, 0.38% active. AID 2177;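 active = inhibition above the screen-wide mean plus 3 SD, limit set per campaign, cut at about 26% in these data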
PME-1 primary = PME-1 (human) inhibition; recombinant PME-1, FP-Rh probe fluorescence polarization; 320,000 tested, 0.53% active; inhibition, % at 5.9 µM; Q9Y570;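 active = inhibition above the campaign mean of all compounds plus 3 SD, cut at about 26% in these data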;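 also: competitive labeling of PME-1 active site by serine hydrolase directed probe; inhibitors block probe labeling so polarization falls and inhibition rises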
Target sequence (Q9Y570 whole entry, looked up): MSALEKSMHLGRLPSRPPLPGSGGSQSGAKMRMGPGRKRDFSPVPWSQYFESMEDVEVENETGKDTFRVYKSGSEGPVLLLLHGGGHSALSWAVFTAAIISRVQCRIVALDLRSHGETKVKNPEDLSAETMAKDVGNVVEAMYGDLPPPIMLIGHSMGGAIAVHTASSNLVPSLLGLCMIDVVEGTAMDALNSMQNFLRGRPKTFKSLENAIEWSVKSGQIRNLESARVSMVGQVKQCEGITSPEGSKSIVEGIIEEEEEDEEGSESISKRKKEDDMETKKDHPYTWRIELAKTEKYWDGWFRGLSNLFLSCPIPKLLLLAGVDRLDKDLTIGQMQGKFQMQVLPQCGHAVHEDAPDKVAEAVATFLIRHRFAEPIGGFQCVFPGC
Fam108B inh = Fam108B inhibition, counter-screen for RBBP9 inhibitors; recombinant Fam108B, FP-Rh probe fluorescence polarization; inhibition, % at 9.51 µM; 300,000 tested, 0.33% active; AID 1947;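 active = inhibition above the screen mean inhibition plus 3 SD, computed separately per campaign, cut at about 18% in these data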;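 also: inhibitors lower polarization as less probe binds the enzyme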
GSTO1 counter = counter-screen for RBBP9 inhibitors: inhibitors of human GSTO1. P78417. recombinant GSTO1, activity-based probe fluorescence polarization. inhibition, % at 5.96 µM. 300,000 tested, 1.1% active;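 active = inhibition above the campaign mean inhibition plus 3 SD, cut at about 35% in these data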
LYPLA1 inh = blocks human lysophospholipase 1, a PME1 counter-screen; AID 2174; recombinant LYPLA1, FP-Rh probe fluorescence polarization; inhibition, % at 5.9 µM; O75608; 320,000 tested, 0.16% active;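 active = inhibition above the mean of all tested compounds plus 3 SD, set per campaign, cut at about 14% in these data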;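 also: inhibitors block serine hydrolase probe labeling of LYPLA1 so polarization falls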
Target sequence (O75608 whole entry, looked up): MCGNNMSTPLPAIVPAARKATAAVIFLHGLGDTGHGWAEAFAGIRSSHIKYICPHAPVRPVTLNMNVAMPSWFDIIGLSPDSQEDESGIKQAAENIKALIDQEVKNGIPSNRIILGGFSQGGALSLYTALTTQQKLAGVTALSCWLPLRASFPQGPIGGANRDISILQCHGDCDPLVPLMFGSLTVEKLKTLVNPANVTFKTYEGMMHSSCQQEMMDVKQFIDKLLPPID
Large screens that a line does not name were inactive.

Cc1ccc(C)c(OCC(O)CN2CCN(CCN3C(=O)c4cccc5cccc(c45)C3=O)CC2)c1 (centres undefined)	LYPLA2 counter 53.5
COCCn1nnnc1CN(CCc1ccc(OC)c(OC)c1)Cc1cc2ccc(C)cc2[nH]c1=O	none
c1ccc(-c2cc3c(ccc4nonc43)nn2)cc1	none
Oc1ccccc1N=Nc1nc(-c2ccccc2)c(-c2ccccc2)[nH]1	PME-1 primary 35
O=C(N/N=C/c1ccco1)/C(=C/c1cccc([N+](=O)[O-])c1)NC(=O)c1ccccc1	PREPL inhibitor 47
COC(=O)CCCC1=CC2=CC(=O)C(C)(OC(=O)c3cccs3)C(=O)C2=CN1Cc1ccccc1 (centres undefined)	none
Nc1nccnc1C(=O)OCC(=O)Nc1ccc2[nH]c(=O)[nH]c2c1	none
Nc1c(/C=C2/C=CC(=O)C(O)=C2)c(=O)nc2sc(CC(=O)N3CCCC3)nn12	none
Cc1ccc(C(=O)NCCn2c(N)c(C#N)c3nc4ccccc4nc32)cc1	none
C=C1/C=C(\C)[C@](C)(O)C[C@H](O)CC(=O)[C@H](O)[C@@H](O)[C@H](C)C[C@H](C)OC(=O)/C(C)=C/CC/C=C/[C@@H]2O[C@H]2C[C@H](C)C1	none (no result: LYPLA2 counter, PME-1 primary, Fam108B inh, GSTO1 counter, LYPLA1 inh)
Cc1nn(Cc2ccccc2)c(Cl)c1/C=C/C(=O)OC(C(=O)NC(N)=O)C(C)C (centres undefined)	none
COc1ccc(C)cc1NC(=O)NNC(=O)c1cc2ccccc2cc1O	PME-1 primary 26
CSc1ccc(C(=O)NC2CCSc3ccccc32)cc1 (centres undefined)	none
N#Cc1ccccc1Cn1c(=O)n(-c2ccc(CC(=O)NCc3ccco3)cc2)c(=O)c2sccc21	PME-1 primary 37
Cc1ccc(CN2C(=O)N/C(=C\c3ccc(-c4ccc(C(=O)O)cc4C)o3)C2=O)cc1	PREPL inhibitor 78
CC(Cl)C(=O)c1c[nH]c2ccccc12 (centres undefined)	GSTO1 counter 37
COc1ccc(C)cc1N1CC(C(=O)Nc2ccccc2C(=O)NC2CC2)CC1=O (centres undefined)	none (no result: Fam108B inh, GSTO1 counter)
O=C(Cc1ncc(C(F)(F)F)cc1Cl)NCc1ccco1	none
COC1(OC)N=C(N)C2(C#N)C(c3ccccc3)NC(C)=CC12C#N (centres undefined)	none
Cc1ccc(C(=O)COC(=O)c2cccc(NC(=O)c3ccc([N+](=O)[O-])cc3[N+](=O)[O-])c2)cc1	PME-1 primary 32
Cc1cc(C2C(C#N)=C(N)OC3=C2C(=O)CCC3)c(C)s1 (centres undefined)	none
O=C1CC(NS(=O)(=O)c2ccc(F)cc2)CN1c1ccc2c(c1)OCCO2 (centres undefined)	none
O=C1c2ccccc2C(=O)c2c(Nc3ccc(CCO)cc3)ccc(O)c21	LYPLA2 counter 27, PME-1 primary 29, GSTO1 counter 39
Nn1c(C2COc3ccccc3O2)n[nH]c1=S (centres undefined)	GSTO1 counter 35.4
COc1ccccc1N=Nc1nc(-c2ccccc2)c(-c2ccccc2)[nH]1	none
COc1cccc(N2CCN(c3ccc4nnc(CCC(=O)Nc5ncccc5C)n4n3)CC2)c1	none
O=C(O)c1ccc(N/N=C/c2ccc(OC(=O)c3ccccc3Cl)cc2)cc1	LYPLA2 counter 26
O=C(Oc1ccc2ccccc2c1)c1ccco1	none
CCCN(CCC)S(=O)(=O)c1ccc(Cl)c([N+](=O)[O-])c1	GSTO1 counter 35
Cc1ccc(NC(=S)NNc2ccc([N+](=O)[O-])cc2S(=O)(=O)Nc2ccccc2C(=O)O)cc1C	PME-1 primary 48
Cc1ccc(S(=O)(=O)NC(=O)Nc2ccc(N(C)C)cc2)cc1	GSTO1 counter 87
CC(=O)Nc1cc(OC(C)=O)c2nonc2c1OC(C)=O	PREPL inhibitor 56, LYPLA2 counter 95, PME-1 primary 63, Fam108B inh 76, GSTO1 counter 89, LYPLA1 inh 81
O=C(N/N=C\c1ccc([N+](=O)[O-])s1)c1cncc(Br)c1	GSTO1 counter 43.1
Cc1ccc2c(-c3csc(N)n3)c[nH]c2c1	PME-1 primary 51
Nc1ccc(Br)c2c1C(=O)c1ccccc1C2=O	PME-1 primary 26
C/C(=N/Nc1nc(-c2ccccc2F)nc2ccccc12)c1ccccc1O	PME-1 primary 26
Cc1c(CN(C)C)c2c(n1C)C(=O)c1ccc(Br)cc1-2	none
Cc1ccc(NC(=O)COC(=O)c2cccc(C)c2[N+](=O)[O-])cc1S(=O)(=O)N1CCCCC1	none (no result: LYPLA2 counter, PME-1 primary, Fam108B inh, GSTO1 counter, LYPLA1 inh)
CCc1ccc(NS(=O)(=O)c2ccc(OC)c3ncccc23)cc1	none
Cc1[nH]n(-c2ccccc2)c(=O)c1N=Nc1ccccc1	none
Cc1csc(SCC(=O)NC(C)C2CC3CCC2C3)n1 (centres undefined)	none
CN(C)S(=O)(=O)c1cccc(NC(=O)COC(=O)CNC(=O)c2ccccc2F)c1	none
COc1cc(OC)c2c(c1)OC(c1ccc(OC)c(OC)c1)C(O)C2=O (centres undefined)	none
O=C(O)c1cccc(NC(=S)NC(=O)c2ccc(-c3ccc(Cl)cc3)o2)c1	LYPLA2 counter 28.2
O=C1c2c(O)cc(O)cc2O[C@H](c2ccc(O)c(O)c2)[C@H]1O	LYPLA2 counter 35.8
O=c1c2ccccc2nc(/C=C/c2cc(Br)ccc2O)n1CCO	none
COc1cc(/C=N/NC(=O)[C@H](Cc2c[nH]c3ccccc23)NC(=O)OCC(C)C)cc([N+](=O)[O-])c1O	PME-1 primary 29.8
CCOC(=O)C1CCN(C(=O)c2ccc(S(=O)(=O)Nc3ccccc3OC)cc2)CC1	none (no result: Fam108B inh, GSTO1 counter)
COc1ccc(OC)c(N2C(=O)CC(Cc3ccc(C)cc3)C2=O)c1 (centres undefined)	PME-1 primary 31
Cc1ccc(SCc2[nH]nc3c2C(c2ccc(C)o2)C(C#N)=C(N)O3)cc1 (centres undefined)	GSTO1 counter 37
C=CCOc1ccc(/C=N/NC(=O)c2cc3c(OC)cc(OC)cc3[nH]2)cc1	PME-1 primary 41
O=C(N/N=C\c1ccc(COc2ccc([N+](=O)[O-])cc2)o1)c1cccc(Cl)c1	PME-1 primary 36
Cc1cc(C)c(NC(=S)N(C)C)c(C)c1	none
Cc1ccc(S(=O)(=O)CCC(=O)OCCOc2cccc(Br)c2)cc1	none (no result: Fam108B inh, GSTO1 counter)
Cc1cc(NS(=O)(=O)c2ccc(Nc3nc(-c4ccc(C)c(C)c4)cs3)cc2)no1	none
CCOC(=O)c1c2c(n(C)c1C)C(=O)C(=O)c1ccc(Br)cc1-2	GSTO1 counter 72
CCc1c(C(=O)N2CCCN(C)CC2)csc1C	none
CCc1cc(C(=O)NCC(c2ccco2)N2CCCCC2)sc1C (centres undefined)	none (no result: Fam108B inh, GSTO1 counter)
COc1ccc(Cc2nnc(SCC(=O)c3ccccc3)o2)cc1	none
C(=N\n1cnnc1)/c1cccc(OCCOc2ccccc2)c1	none
O=C(O)c1[nH]c2ccccc2c1C(c1c(F)cccc1Cl)c1c(C(=O)O)[nH]c2ccccc12	GSTO1 counter 41
C=CCNC(=S)NC(=O)c1ccc(C)c(Br)c1	none
CCN(CC)c1cc(Cl)c2nonc2c1N	none
Cc1cc(NS(=O)(=O)c2ccc(Nc3nc(-c4sc(N)nc4C)cs3)cc2)no1	GSTO1 counter 37.1
COc1cccc(-c2nc(CC(=O)O)cs2)c1OC	none
